Growth data for 14 molecules are collected here from PubChem BioAssay (NCI).

SMILES strings stand for the structures. Compounds without any hit were thinned out: in the full panel of roughly 83,000, 20% have a hit.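 96-well plates, one dose, 48 hours. Percent growth reported; active if below 10.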 A number with no mark means an inactive call. Active and inactive are the calls of the source.

Among the test systems are HCT-15 colon; HT29 colon; SNB-75 CNS; SNB-19 CNS; U251 CNS; PC-3 prostate; SK-MEL-5 melanoma; UACC-62 melanoma; LOX IMVI melanoma; SK-MEL-28 melanoma.
Test in all cases: NCI-60 one-dose screen, 48 h (100 = growth as untreated, 0 = no growth, -100 = all killed)
Common to all, as to details: 10 µM

Take `Cc1nc2cc(-n3c(-c4ccc(F)cc4)nc4ccccc4c3=O)ccc2n1Cc1ccccc1`: the growth is 3.41% (active) in the assay on HCT-15 colon; -23.8% (active) with HT29 colon; 6.2% (active) with SNB-75 CNS; 37.9% in the assay on SNB-19 CNS; 9.65% (active) in the assay with U251 CNS; 9.75% (active) in the assay on PC-3 prostate. In addition, the growth is -77% (active) in the assay on SK-MEL-5 melanoma, 0.751% (active) with UACC-62 melanoma, 6.97% (active) in the assay with LOX IMVI melanoma and -60.3% (active) with SK-MEL-28 melanoma.
As to `COc1ccc(CCc2nc3cc(-c4c(C)noc4C)ccc3n2CCN2CCOCC2)cc1`, the growth in the assay on HCT-15 colon is 52.8%; in the assay with HT29 colon it was 12.8%; with SNB-75 CNS, 27.8%; with SNB-19 CNS, 48.9%; in the assay with U251 CNS, 17%; in the assay on PC-3 prostate it was 11.8%. Further, the growth in the assay on SK-MEL-5 melanoma is -0.324% (active); in the assay on UACC-62 melanoma, 20%; with LOX IMVI melanoma it was 50.2%; in the assay with SK-MEL-28 melanoma, 33.6%.
In the case of `C/C(=N\NC(=S)N1CCCC1)c1ccccn1`, the growth is 31% in the assay with HCT-15 colon; 26.3% in the assay on HT29 colon; 39.2% in the assay on SNB-75 CNS; 20.3% in the assay on SNB-19 CNS; 4.05% (active) in the assay with U251 CNS; 24.7% in the assay on PC-3 prostate. The growth in the assay with SK-MEL-5 melanoma is 4.15% (active); with UACC-62 melanoma, -35.9% (active); in the assay with LOX IMVI melanoma, 1.56% (active); in the assay on SK-MEL-28 melanoma, 24.3%.
On to `O=[N+]([O-])c1cc2ncccc2c2ncccc12`, for which the growth was 71.9% with HCT-15 colon; 102% in the assay on HT29 colon; 88.2% in the assay with SNB-75 CNS; 96% in the assay with SNB-19 CNS; 102% in the assay on U251 CNS; 77.8% in the assay with PC-3 prostate. The growth in the assay on SK-MEL-5 melanoma is 72.1%; in the assay with UACC-62 melanoma, 76.4%; with LOX IMVI melanoma, 45.5%; in the assay on SK-MEL-28 melanoma, 92%.
`N#Cc1ccc(-n2cnc(NC(=O)[C@H]3CCN(C#N)C3)c2)cc1`: the growth is 11.1% with HCT-15 colon; 15.6% in the assay on HT29 colon; -1.74% (active) with SNB-75 CNS; 35.1% with SNB-19 CNS; 7.35% (active) with U251 CNS; 32% with PC-3 prostate. The growth is 12.1% in the assay on SK-MEL-5 melanoma, 18.8% in the assay with UACC-62 melanoma, 16.5% in the assay with LOX IMVI melanoma and 36.4% in the assay with SK-MEL-28 melanoma.
Regarding `C[C@@H]1C(=O)N(C[C@H](Cc2ccccc2)NC(=O)OCc2ccccc2)[C@]1(Cc1ccccc1)C(=O)OCc1ccccc1`, the growth in the assay with HCT-15 colon is 39.3%; in the assay with HT29 colon it was 43.7%; in the assay with SNB-75 CNS it was 52.5%; with SNB-19 CNS it was 56.7%; in the assay on U251 CNS, 35.2%; with PC-3 prostate it was 10.4%. In addition, the growth in the assay on SK-MEL-5 melanoma is 13.2%; in the assay with UACC-62 melanoma, 40.7%; in the assay on LOX IMVI melanoma, 36.5%; in the assay on SK-MEL-28 melanoma, 66.9%.
As to `Cc1ccc(-n2nnc3c(sc4ccccc43)c2=O)cc1`, the growth in the assay on HCT-15 colon is 89.3%; with HT29 colon it was 5.36% (active); with SNB-75 CNS, 31.4%; in the assay on SNB-19 CNS, 44.2%; in the assay with U251 CNS, 18%; with PC-3 prostate it was 61.7%. Further, the growth is 76.9% in the assay with SK-MEL-5 melanoma, 85.4% in the assay with UACC-62 melanoma, 39.3% in the assay on LOX IMVI melanoma and 89.9% with SK-MEL-28 melanoma.
Turning to `COc1cc([C@@H]2c3cc4c(cc3[C@H](SC(=N)N)[C@H]3COC(=O)[C@H]23)OCO4)cc(OC)c1OC`, the growth in the assay on HCT-15 colon was 11.8%; in the assay with HT29 colon it was 8.38% (active); with SNB-75 CNS it was 30.1%; with SNB-19 CNS it was 37.4%; in the assay on U251 CNS it was 23.2%; in the assay with PC-3 prostate it was 19.5%. Besides, the growth was -29.6% (active) with SK-MEL-5 melanoma, 62.2% in the assay with UACC-62 melanoma, 16.5% in the assay with LOX IMVI melanoma and 63.7% in the assay with SK-MEL-28 melanoma.
For the molecule `NC(=O)c1ccc(Br)o1`, the growth in the assay on HCT-15 colon was 94.1%; in the assay with HT29 colon it was 95.7%; with SNB-75 CNS, 95.3%; in the assay on SNB-19 CNS, 109%; with U251 CNS, 105%; in the assay on PC-3 prostate, 102%. The growth with SK-MEL-5 melanoma is 102%; in the assay with UACC-62 melanoma, 101%; in the assay with LOX IMVI melanoma, 98.1%; in the assay with SK-MEL-28 melanoma it was 107%.
As for `COc1cc(-c2nc3ccccc3[nH]2)ccc1OCC(=O)N=Nc1c(O)[nH]c2ccccc12`, the growth in the assay with HCT-15 colon is 99.4%; in the assay with HT29 colon it was 91.5%; with SNB-75 CNS, 98.1%; in the assay on SNB-19 CNS, 98.4%; with U251 CNS, 32.1%; with PC-3 prostate it was 64%. In addition, the growth was 68.9% with SK-MEL-5 melanoma, 94.9% with UACC-62 melanoma, 83.4% in the assay on LOX IMVI melanoma and 101% with SK-MEL-28 melanoma.
Take `CCN(Cc1ccccc1)C1CCN(Cc2cc(Br)ccc2O)CC1`: the growth in the assay on HCT-15 colon was 50.1%; in the assay on HT29 colon it was 13.3%; in the assay with SNB-75 CNS, 49.2%; in the assay on SNB-19 CNS it was 65.7%; in the assay with U251 CNS, 43.9%; in the assay on PC-3 prostate it was 45.7%. For the same molecule, the growth in the assay on SK-MEL-5 melanoma is 32.1%; in the assay with UACC-62 melanoma, 51.7%; in the assay on LOX IMVI melanoma, 54.9%; with SK-MEL-28 melanoma, 76.1%.
In the case of `Oc1ccc(Cn2cc3c(c2-c2ccccc2)CCc2cnoc2-3)cc1`, the growth was 100% in the assay on HCT-15 colon; 94% in the assay on HT29 colon; 91.9% with SNB-75 CNS; 99.2% in the assay with SNB-19 CNS; 88.9% in the assay with U251 CNS; 87.3% in the assay with PC-3 prostate. Further, the growth is 89.9% in the assay with SK-MEL-5 melanoma, 70.3% with UACC-62 melanoma, 88.7% in the assay on LOX IMVI melanoma and 101% in the assay on SK-MEL-28 melanoma.
Regarding `Cc1cc(/C=C2\SC(=Nc3ccccc3)N(C3CCCC3)C2=O)c(C)n1-c1ccc(Cl)cc1`, the growth is -28.2% (active) in the assay on HCT-15 colon; -65.8% (active) in the assay on HT29 colon; -51.3% (active) in the assay on SNB-75 CNS; -65.8% (active) in the assay with SNB-19 CNS; -91.1% (active) with U251 CNS; -63.4% (active) with PC-3 prostate. In addition, the growth was -97.9% (active) with SK-MEL-5 melanoma, -56.3% (active) in the assay on UACC-62 melanoma, -72.7% (active) with LOX IMVI melanoma and -69.8% (active) in the assay with SK-MEL-28 melanoma.
`CC1(C)CC(OCCCC[P+](c2ccccc2)(c2ccccc2)c2ccccc2)CC(C)(C)N1O`: the growth in the assay with HCT-15 colon is 9.52% (active); with HT29 colon, 10.6%; with SNB-75 CNS it was -3.17% (active); in the assay with SNB-19 CNS, 3.91% (active); in the assay with U251 CNS, 8.32% (active); in the assay with PC-3 prostate it was -45.6% (active). The growth is -98.4% (active) in the assay on SK-MEL-5 melanoma, -35.9% (active) in the assay with UACC-62 melanoma, -74.2% (active) in the assay on LOX IMVI melanoma and -55.8% (active) with SK-MEL-28 melanoma.
